G9a inh: blocks human histone lysine methyltransferase G9a; Q96KQ7; G9a H3K9 monomethylation, AlphaScreen, 2 h; Potency, µM (series often up to 102 µM), for the others: at the top dose activity, negative = inhibition, actives largely listed as inhibitors; 350,000 compounds, 8.8% hits; also: % is scaled to controls: 0 for no effect and ±100 for the full control effect; nearly all actives have a fitted effect of over 75% in size
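Methyltransferase reactions run at room temperature for 2 h (20 nM enzyme, 500 nM biotin-H3K9 peptide, 20 uM SAM) after a 15 min compound preincubation; product detected by AlphaScreen beads and anti-H3K9me1 antibody.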
BAZ2B inh: inhibitors of human BAZ2B bromodomain; Q9UIF8; AlphaScreen BAZ2B-H3K14Ac peptide displacement; Potency, µM (doses to about 114 µM), for the others: top-dose activity change, negative = inhibition, usual class: inhibitors; 360,000 compounds, 4.4% hits; AID 504333; also: % is scaled to controls: 0 for no effect and ±100 for the full control effect; nearly all actives have a fitted effect of over 60% in size
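AlphaScreen displacement of biotin-H3(5-23)K14Ac peptide (50 nM final) from BAZ2B (50 nM final) in PBS pH 7.4, 0.01% Tween-20; complex preformed 30 min RT, then compounds (top 110 uM) 30 min RT, beads 20 min dark.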
HP1b binding inh: HP1-beta chromodomain-methylated histone interaction inhibition. P83916. AlphaScreen HP1-beta / biotin-H3K9me3 peptide binding. Potency, µM (series often up to 114 µM), for inactives: at the highest dose activity change, negative = inhibition, most hits filed as inhibitors. 390,000 compounds, 0.56% hits; also: nearly all actives have a fitted effect of over 70% in size
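Compound inhibition of the preformed complex between 50 nM HP1-beta and 50 nM biotinylated H3K9me3 peptide was read by AlphaScreen. Buffer was PBS pH 7.4 with 0.01% Tween-20. Incubations ran 30 min at room temperature, with 10 ug/mL donor/acceptor beads.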
JMJD2A Tudor: JMJD2A Tudor domain (human) inhibition. O75164. AID 504339. AlphaScreen JMJD2A-Tudor / H3K4me3 peptide binding. 390,000 compounds, 4.4% hits. Potency, µM (top dose mostly 114 µM), for inactives: at the top dose activity change, negative = inhibition, actives largely listed as inhibitors; also: % is scaled to controls: 0 for no effect and ±100 for the full control effect; nearly all actives have a fitted effect of over 50% in size
Sfp PPTase inh: inhibitors of Bacillus subtilis Sfp phosphopantetheinyl transferase. Q9F4F7. Biochemical Sfp PPTase activity, qHTS. Potency, µM, for the others: largest response in the series, negative = inhibition, most hits filed as inhibitors. 310,000 compounds, 3.5% hits. AID 1490;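 also: the enzyme is Sfp with the accession as filed and its product quenches rhodamine fluorescence; 0% = enzyme reaction without inhibitor and -100% = no enzyme wells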
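Compounds were incubated with enzyme (final 15 nM) for 15 min at room temperature before substrate addition started the reaction. Fluorescence at 525 nm excitation, 598 nm emission was recorded immediately and after 30 minutes.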
* hit, by the source's call; ? = inconclusive; · = no result given; [ ] = another dose, or the depositor's remark. An excerpt weighted towards active compounds, which were near 12% of everything screened. Calls follow the shape of the dose curve; as a rule, active = well fitted curve in the direction sought with a large enough effect; inconclusive = small, poorly fitted or top-dose-only effect, or another doubt; inactive = no such curve, though single readings can be large; an effect the other way counts as inactive or inconclusive. Potency is read from the fitted curve at half-maximal effect.

SMILES | G9a inh | BAZ2B inh | HP1b binding inh | JMJD2A Tudor | Sfp PPTase inh
COc1cc(NC(C)C(=O)N2CC(C)OC(C)C2)cc(OC)c1 (configuration not stated) | ? | 40µM* | 16µM* | 3.2µM* | -29%
CC1CCCN(Cc2nc3c(c(=O)n(C)c(=O)n3C)n2Cc2ccc(Cl)cc2Cl)C1 (configuration not stated) | -3%[59 µM] | · | 6% | -16% | ·
COc1cccc(CNC(=O)c2ccc3nc(CCc4ccccc4)oc3c2)c1OC | ? | -2% | 23%[57 µM] | -9% | ·
O=C(CSc1nc2ccccc2s1)NC1CCCC1 | 22µM* | -23% | 5% | -10% | -7%
CCOc1ccc(C(=O)Nc2ccc3nc(SCC(=O)N4CCOCC4)sc3c2)cc1 | -22%[59 µM] | ? | 32% | -14% | ·
CCCCN(C(=O)/C=C/c1ccco1)c1c(N)n(Cc2ccccc2)c(=O)[nH]c1=O | 14%[59 µM] | -12% | 8% | -16% | 6%
O=[N+]([O-])c1ccc2nc(NCCCO)nc(-c3ccccc3)c2c1 | 0%[59 µM] | -4% | ? | ? | ?
O=c1oc2ccccc2c(O)c1Cc1cc(Cl)c2cccnc2c1O | · | 32µM* | 25% | -36% | 26%
Cc1cc(C)n2nc(C(=O)N3CCCC(Nc4ccc(F)c(F)c4)C3)cc2n1 (configuration not stated) | 22% | -17% | 27% | 1% | 14%
CCCCS(=O)(=O)CC(O)CSc1nc(-c2ccc(C)cc2)cc(-c2ccccc2)c1C#N (configuration not stated) | 7.9µM* | -2% | -8% | -25% | ·
S=C(NCc1ccccc1)NCc1ccco1 | ? | -30% | 5% | -25% | -6%
O=C1c2ccccc2C(=O)N1c1cncc2ccccc12 | · | · | · | -28% | ·
Nc1nc[nH]c(=O)c1N=Cc1ccccc1 | · | ? | 27% | -14% | -6%
O=C1C(Cl)=C(Nc2ccccc2O)C(=O)N1c1ccccc1 | 7.9µM* | ? | ? | 35µM* | 22µM*
Cc1ccc(CNC(=O)c2nccnc2C(=O)O)cc1 | 50µM* | -11% | 4% | ? | -2%
N#CCCn1cc(C(=O)Nc2ccc(C(=O)O)cc2)c(-c2cccs2)n1 | 11%[59 µM] | -6% | 18% | 16µM* | -4%
Cn1c(N)c(C(=O)COC(=O)Cc2ccsc2)c(=O)n(C)c1=O | 45µM* | 32% | 23% | -8% | -6%
Fc1ccc(Cl)cc1/C=N/n1cnnc1SCc1ccccc1 | -28% | -31% | 9% | -21% | 17%
COCCN(C(=O)CSc1nc(N)cc(=O)[nH]1)c1c(N)n(Cc2ccccc2)c(=O)[nH]c1=O | 50µM* | 9% | 14% | -11% | ·
Cc1cc(Br)ccc1NS(=O)(=O)c1c(C)[nH]c(=O)[nH]c1=O | 45µM* | -1% | 25% | -12% | -7%
Cn1nnnc1SCC(=O)c1cccs1 | ? | 1% | 64% | -3% | 45µM*
Cc1ccc(/C=N/NC(=O)c2ccc3ccccc3c2)s1 | 4% | -21% | 34% | -25% | 16%
O=C1CC(c2ccco2)CC2=C1C(c1ccccc1)n1nc(C(F)(F)F)nc1N2 (configuration not stated) | ? | -19% | -1% | -19% | 10µM*
CCOc1ccc(S(=O)(=O)NCCC(=O)N2CCN(c3ccc(OC)cc3)CC2)cc1 | 45µM* | ? | ? | ? | 10%
Cc1ccc(-n2nnnc2SCC(=O)N(CC(C)C)c2c(N)n(CC(C)C)c(=O)[nH]c2=O)cc1 | -32% | -6% | 28% | -14% | 5%
SMILES | G9a inh | BAZ2B inh | HP1b binding inh | JMJD2A Tudor | Sfp PPTase inh
C=CCn1c(NC(=O)c2ccc(Br)o2)c(C(=O)OCC)sc1=S | 3.2µM* | -30% | -39% | 89µM* | ?
COc1ccc(Cl)cc1Nc1ncnc2c1nc1n2CCCC1 | -3%[59 µM] | 3% | 14% | -7% | ·
S=C(NCCCCc1ccccc1)NCc1ccccc1 | 55% | -22% | 46% | -10% | 3%
N#Cc1ccc(-c2ccc(C3Nc4ccccc4C(=O)N3O)o2)cc1 (configuration not stated) | -15%[0.501 µM] | -35% | 45% | -25% | ·
O=C(COC(=O)c1ccc(Br)o1)c1ccc(S(=O)(=O)N2CCCCC2)cc1 | -10%[59 µM] | 6% | 9% | -22% | ·
CCN(CC(=O)Nc1c(F)cccc1F)C(=O)c1ccc(N2CCCC2)c([N+](=O)[O-])c1 | -38% | -34% | -1% | -26% | ·
CC1CCCN(C2=C(NS(=O)(=O)c3ccc(Cl)cc3)C(=O)c3ccccc3C2=O)C1 (configuration not stated) | 2.5µM* | 5µM* | 6.3µM* | 8.9µM* | -13%
CCNc1nc(NC(N)=S)nc(NC(C)(C)C)n1 | 3.5µM* | 1% | ? | -5% | 32µM*
COc1cc2c(=O)n(Cc3ccco3)c(=O)n(CC(=O)c3cccc(Br)c3)c2cc1OC | 39%[0.501 µM] | 0%[57.1 µM] | 29% | 11% | 79µM*
Cc1ccc(S(=O)(=O)n2nc(C)c(Br)c2C)c(C)c1C | 71µM* | 6% | 139% | 58% | 5%
COc1ccccc1N1CCN(c2ncnc3onc(C)c23)CC1 | -4%[59 µM] | 1% | 15% | 3% | ·
Cc1ccccc1-n1nc2c(c1NC(=O)c1c(-c3ccccc3Cl)noc1C)CSC2 | -3% | -8% | 6% | -19% | 18%
CC(=O)O[C@@H]1C(CO[Si](C)(C)C(C)(C)C)=C(Br)C(=O)[C@@H]2O[C@]12C | · | · | · | · | 50µM*
O=C(CNC(=O)c1cccc2ccccc12)OC(C(=O)Nc1cc(C(F)(F)F)ccc1Cl)c1ccccc1 (configuration not stated) | · | · | · | -10% | ·
COc1ccc(-c2csc(Cc3nnc(N4CCOCC4)n3-c3ccccc3)n2)cc1OC | ? | ? | 11% | 63µM* | 12%
O=C(c1ccco1)N(CCC(c1ccccc1)c1ccco1)Cc1ccco1 (configuration not stated) | ? | 28µM* | ? | 22µM* | ?
COC(=O)c1ccc(OC(=O)CCS(=O)(=O)c2ccc(C)cc2)cc1 | 35µM* | 0% | 27% | -6% | ·
CCCn1c(SC2C(=O)CC(C)(C)CC2=O)nc2c1c(=O)n(C)c(=O)n2C | 56µM* | ? | 73% | -5% | -13%
Cc1ccc(S(=O)(=O)/N=C(/NC(=S)Nc2ccccc2)c2ccccc2)cc1 | ? | 6% | -10% | -13% | -15%
Cc1ccccc1NC(=O)CS(=O)(=O)c1cccc2nsnc12 | 17%[59 µM] | -1% | 17%[57 µM] | -9% | ·
CCOc1ccc(OCC)c(NC(=O)CCc2nc3cccnc3n2-c2ccccc2)c1 | ? | -32% | 18% | ? | ·
O=C(CCCCC(=O)NCc1cccs1)NCc1cccs1 | -2% | -4% | 34% | 3% | 12%
